From PubChem BioAssay (Tox21) come the findings set out here.

Each structure is given as a SMILES string. Several values for one entry are separate records, joined by “and”; a condition that tells them apart may be missing. Equal entries are not always repeated. Inconclusive results are not listed. A call without a number means that no potency is given here. Some structures have more than one record in an assay (separate samples or runs), and their calls can disagree. Activity calls are given as the source filed them. The call rests on the fitted dose curve; in most records, active means well fitted curve in the direction sought with a large enough effect in the repeat runs; inconclusive means weak or mixed curves; inactive means no such curve, though single readings can be large; an effect the other way counts as inactive or inconclusive.

The target of assay [1] is Voltage-gated inwardly rectifying potassium channel KCNH2 (Homo sapiens) (UniProt Q12809). Briefly: Human Ether-a-go-go-Related Gene (hERG) channel small molecule antagonists: fluorescence cell-based qHTS assay (AID 1671200).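 Further: hERG-expressing U2OS cells given a thallium stimulus after FluxOR II dye loading; series mostly up to about 77 µM.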 The method, boiled down:
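Quantitative HTS in hERG-U2OS cells: thallium entry through the channel reports activity, read as continuous 480/540 nm fluorescence over 2 min after stimulus addition.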
On the technique in general: hERG is a cardiac potassium channel; its block is linked to QT prolongation.

Assay [2] addresses Cytochrome P450 3A4 (Homo sapiens) (UniProt P08684). Briefly: Cytochrome P450 Family 3 Subfamily A Member 4 (CYP3A4) small molecule antagonists: luciferase reporter qHTS assay (AID 1671201). Further: potency means the concentration at half of the fitted maximal effect. On activity change, negative = inhibition: series mostly up to about 120 µM. The method, boiled down:
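Inhibition of CYP3A4 is measured as loss of light: the enzyme converts a proluciferin substrate to luciferin, detected luminescently. Reaction ran 1 h at room temperature with NADPH regeneration after a 10 min compound preincubation.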
A general note: Reporter assays use an easily measured gene product as a stand-in for the process of interest.
Further: nearly all actives have a fitted effect of over 50% in size.

Voltage-gated inwardly rectifying potassium channel KCNH2 (Homo sapiens), sequence (Q12809 whole entry, looked up): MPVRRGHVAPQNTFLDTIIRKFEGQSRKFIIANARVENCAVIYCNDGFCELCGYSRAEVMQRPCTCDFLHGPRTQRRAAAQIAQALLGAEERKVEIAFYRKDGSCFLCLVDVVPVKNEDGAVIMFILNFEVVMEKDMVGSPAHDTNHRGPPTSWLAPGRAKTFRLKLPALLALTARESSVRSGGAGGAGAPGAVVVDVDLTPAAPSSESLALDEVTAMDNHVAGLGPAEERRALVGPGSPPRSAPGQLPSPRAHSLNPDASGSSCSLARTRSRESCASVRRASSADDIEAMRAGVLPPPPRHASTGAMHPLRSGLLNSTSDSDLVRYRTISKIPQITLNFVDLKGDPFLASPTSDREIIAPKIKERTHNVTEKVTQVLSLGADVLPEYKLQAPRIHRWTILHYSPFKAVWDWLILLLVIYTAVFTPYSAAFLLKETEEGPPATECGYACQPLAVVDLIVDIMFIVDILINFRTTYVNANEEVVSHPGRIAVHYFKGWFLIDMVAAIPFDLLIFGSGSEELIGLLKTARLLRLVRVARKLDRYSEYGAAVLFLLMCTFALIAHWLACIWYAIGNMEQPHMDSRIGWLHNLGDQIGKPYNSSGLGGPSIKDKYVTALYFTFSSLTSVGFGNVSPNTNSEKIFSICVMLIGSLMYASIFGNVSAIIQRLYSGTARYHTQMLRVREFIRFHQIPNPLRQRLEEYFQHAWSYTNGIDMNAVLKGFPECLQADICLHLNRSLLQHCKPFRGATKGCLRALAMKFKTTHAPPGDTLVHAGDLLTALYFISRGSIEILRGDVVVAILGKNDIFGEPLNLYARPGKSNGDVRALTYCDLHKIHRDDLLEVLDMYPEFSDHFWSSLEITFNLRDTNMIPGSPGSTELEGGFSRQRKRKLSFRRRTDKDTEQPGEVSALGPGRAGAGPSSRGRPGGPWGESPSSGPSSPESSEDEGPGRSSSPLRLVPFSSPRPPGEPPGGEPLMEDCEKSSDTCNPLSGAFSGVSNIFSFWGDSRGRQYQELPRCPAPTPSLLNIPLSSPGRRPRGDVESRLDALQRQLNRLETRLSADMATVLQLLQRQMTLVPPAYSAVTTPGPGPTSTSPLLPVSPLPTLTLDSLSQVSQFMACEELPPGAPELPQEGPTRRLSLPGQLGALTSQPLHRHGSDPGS
Cytochrome P450 3A4 (Homo sapiens), sequence (P08684 whole entry, looked up): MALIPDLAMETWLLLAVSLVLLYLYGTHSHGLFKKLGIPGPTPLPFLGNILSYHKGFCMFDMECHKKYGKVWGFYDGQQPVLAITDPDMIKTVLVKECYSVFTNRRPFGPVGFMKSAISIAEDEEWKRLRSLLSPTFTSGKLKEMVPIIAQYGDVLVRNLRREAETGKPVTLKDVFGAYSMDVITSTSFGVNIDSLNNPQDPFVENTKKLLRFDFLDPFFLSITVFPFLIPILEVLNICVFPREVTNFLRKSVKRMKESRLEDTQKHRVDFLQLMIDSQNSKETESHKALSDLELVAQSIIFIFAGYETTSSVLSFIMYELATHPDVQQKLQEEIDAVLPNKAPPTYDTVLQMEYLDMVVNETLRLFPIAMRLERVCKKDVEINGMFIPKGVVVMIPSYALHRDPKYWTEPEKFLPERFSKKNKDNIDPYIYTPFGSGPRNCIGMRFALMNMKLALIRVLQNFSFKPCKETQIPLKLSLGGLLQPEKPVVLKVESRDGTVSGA

With `CC1CCC2CC1C2(C)C` (configuration not stated), in assay [1], the outcome was inactive. Moreover, in assay [2], the Potency result is “inactive and 39.9 µM (active)”.

Take `C=C(C)C(=O)Nc1ccc(Cl)c(Cl)c1`: the call in assay [1] was inactive. Moreover, in assay [2], the Potency entry was “inactive”.

On to `C#C[C@]1(O)CC[C@H]2[C@@H]3CCC4=CC(=O)CC[C@@H]4[C@H]3CC[C@@]21C`, for which the outcome in assay [1] was inactive.

As for `COc1cc(Cc2cnc(N)nc2N)cc(OC)c1OC`, the compound was classed as inactive in assay [1].

Regarding `c1c[nH]cn1`, in assay [1], the call was inactive.

As to `OCCOCCOCCO`, in assay [1], the call was inactive. Moreover, the Potency entry in assay [2] is “inactive”.

On to `CCC(O)OC(O)CC` (configuration not stated), for which the compound was called inactive in assay [1]. The Potency result in assay [2] is “inactive”.

Turning to `CCCCCCCCC/C=C/CC1CC(=O)OC1=O` (configuration not stated), the compound was called inactive in assay [1]. The Potency result in assay [2] is “inactive”.

As to `CN(C)CCOCCN(C)C`, in assay [1], the compound was called inactive. Moreover, the Potency entry in assay [2] was “inactive”.

Take `C[C@H]1C[C@@H]2[C@H]([C@@H](O)C[C@@]3(C)[C@H]2CC[C@]3(O)C(=O)CO)[C@@]2(C)C=CC(=O)C=C12`: the compound was classed as inactive in assay [1].

Turning to `C=CCOC(=O)c1ccccc1C(=O)OCC=C`, in assay [1], the compound was classed as inactive. Further, the Potency in assay [2] was 3.12 µM (active) and 6.33 µM (active).

Take `CCCC(C)=O`: the compound was called inactive in assay [1]. In assay [2], the Potency entry is “inactive”.

In the case of `Cc1cccnc1`, in assay [1], the compound was called inactive. In assay [2], the Potency entry is “inactive”.

As to `O=C(CC(C(=O)OC1CCCCC1)S(=O)(=O)O)OC1CCCCC1` (configuration not stated), the result in assay [1] was inactive. Also, the Potency entry in assay [2] was “inactive”.

Take `CCN(CC)CCCC(C)Nc1ccnc2cc(Cl)ccc12` (configuration not stated): the activity change, negative = inhibition in assay [1] is 0.661% [at 6.97 µM] (inactive) and 1.69% [at 15.8 µM] (inactive).

In the case of `O=C(O)[C@H](O)[C@@H](O)[C@H](O)[C@H](O)CO`, in assay [1], the compound was called inactive. Also, the Potency entry in assay [2] is “inactive”.

For `Cc1ccc(S(N)(=O)=O)cc1`, the compound was called inactive in assay [1]. The Potency in assay [2] was 28.1 µM (active) and inactive.

Turning to `CC1=CC(=O)NS(=O)(=O)O1`, the result in assay [1] was inactive.

Regarding `CSCCC=O`, the compound was classed as inactive in assay [1]. The Potency entry in assay [2] was “inactive”.
